Compounds with a hit are over-represented: about 3.3% of the library has one in this group of screens.
TbPYK inhibitor: T. brucei pyruvate kinase inhibition; Q57TT1; TbPYK enzyme, Kinase-Glo Plus ATP luminescence, 45 min; Potency, µM (highest dose often 76.8 µM), for inactives: at the top dose activity, negative = inhibition, hits mostly inhibitors; 410,000 compounds, 0.12% hits; AID 624173; note: nearly all actives have a fitted effect of over 50% in size
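Readout: single end-point luminescence (Kinase-Glo Plus, 10 min). Reaction conditions were TbPYK/substrate plus 130 uM ADP, 45 min at RT, pH 7.2 TEA buffer. No-enzyme wells served as controls, and data were normalized before concentration-response fitting.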
Sm TGR block: S. mansoni TGR enzyme inhibition; Q962Y6; purified TGR, DTNB reduction, TNB absorbance 405 nm; Potency, µM (titrated, usually from 114 µM), for inactives: at the highest dose activity change, negative = inhibition, usual class: inhibitors; 360,000 compounds, 3% hits; AID 485364; note: nearly all actives have a fitted effect of over 60% in size
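TGR 20 nM + NADPH 100 uM (dispensed conc.), cpd preinc 15 min RT; start with NADPH (500 uM addition) then DTNB (15 mM addition). Kinetic TNB absorbance, 405 nm filter. Four-parameter Hill fit across titration.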
LmPK inh: blocks Leishmania mexicana pyruvate kinase activity | Potency, µM (doses to about 57.5 µM), without a hit: at the highest dose activity change, negative = inhibition, actives largely listed as inhibitors | Q27686 | purified LmPK, Kinase-Glo ATP luminescence, 1 h | AID 1721 | 290,000 compounds, 0.37% hits
Target sequence (Q27686 whole entry, looked up): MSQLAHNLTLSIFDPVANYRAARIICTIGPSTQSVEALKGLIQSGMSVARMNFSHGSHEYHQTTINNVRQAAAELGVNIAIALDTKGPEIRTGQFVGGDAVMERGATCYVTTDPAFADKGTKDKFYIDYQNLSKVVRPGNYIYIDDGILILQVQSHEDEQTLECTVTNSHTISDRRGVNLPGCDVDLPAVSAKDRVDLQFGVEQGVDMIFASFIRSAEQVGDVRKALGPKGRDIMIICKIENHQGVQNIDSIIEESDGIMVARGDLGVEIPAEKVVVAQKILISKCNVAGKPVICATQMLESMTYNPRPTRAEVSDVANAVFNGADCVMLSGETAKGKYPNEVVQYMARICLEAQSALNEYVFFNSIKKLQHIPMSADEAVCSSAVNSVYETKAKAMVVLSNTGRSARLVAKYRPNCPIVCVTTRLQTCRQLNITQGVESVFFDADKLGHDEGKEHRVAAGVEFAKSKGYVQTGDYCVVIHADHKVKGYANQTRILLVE
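0.1 nM LmPK, 0.5 mM PEP, 0.1 mM ADP; 50 mM imidazole pH 7.2, 7 mM MgCl2, 50 mM KCl; 1 h RT. Kinase-Glo luminescence readout, normalized to no-enzyme (full inhibition) and uninhibited wells.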
RE007 growth inh: less growth of the S. pombe RE007 Vpr strain; S. pombe RE007 Vpr strain, BacTiter-Glo ATP luminescence, 24 h; AID 651644; 360,000 compounds, 0.21% hits; Potency, µM (top dose mostly 92.2 µM), without a hit: at the highest dose activity change, negative = less growth, hits mostly inhibitors; active = well fitted falling curve with a large enough effect; inconclusive = small, poorly fitted or top-dose-only effect; inactive = no such curve, though single readings can be large or run the other way; note: nearly all actives have a fitted effect of over 50% in size
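Fission yeast strain RE007, carrying one chromosomally integrated HIV-1 vpr copy, was seeded at OD 0.01 in PMG+AL medium with 23 nL pinned compound. After 24 h at 30 °C and 99% humidity, viability was read by BacTiter-Glo luminescence.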
Giardia FBPA inh: blocks Giardia fructose-bisphosphate aldolase activity | A8B2U2 | purified Giardia FBPA | Potency, µM (titrated, usually from 59.6 µM), for inactives: at the top dose activity, negative = inhibition, actives largely listed as inhibitors | 290,000 compounds, 0.71% hits; note: nearly all actives have a fitted effect of over 55% in size
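40 nM FBPA preincubated 10 min at RT with compound (up to 57.5 uM final), then substrate plus GAPDH/TPI/NAD/arsenate coupling and diaphorase/resazurin added. Fluorescence read after 20 min at RT, 525/598 nm.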
* = called active by the depositor; ? = inconclusive; . = no result given; [ ] = dose if it differs, or a comment. Unless noted, calls come from the whole dose curve; as a rule, active = well fitted curve in the direction sought with a large enough effect; inconclusive = small, poorly fitted or top-dose-only effect, or another doubt; inactive = no such curve, though single readings can be large; an effect the other way counts as inactive or inconclusive. % is set by controls: 0 for no effect and ±100 for the full control effect; potency is the fitted concentration of half-maximal effect.

SMILES	TbPYK inhibitor	Sm TGR block	LmPK inh	RE007 growth inh	Giardia FBPA inh
CCOC(=O)C1CCN(Cc2ccc(O)c(OC)c2)CC1	.	56µM*	-1%	-10%[3.69 µM]	16%
CCOC(=O)C1CCN(c2nc(N)c3c(N)nc(SCC(=O)O)cc3c2C#N)CC1	-21%	?	0%	6%	7.1µM*
COc1ccc(/C(N)=N/OC(=O)c2ccco2)cc1	-20%	18%	11µM*	-22%	0%
O=C1c2ccccc2C(=O)C12Cc1ccccc1N1CCN(c3ccccc3)CC12 (stereo unspecified)	0%	-19%	3%	3%	-18%
O=C(N/N=C/C=C/c1ccccc1)c1ccccn1	-7%	3%	-1%	-7%	-24%
O=C1N/C(=N/S(=O)(=O)c2ccccc2)S/C1=C/c1cccnc1	-2%	-23%	3%	-8%	14%
O=C(Nc1cccc(Cl)c1)c1cccnn1	1%	4%	-2%	-9%	-4%
Cc1ccc(C)n1Cc1ccccc1Cl	0%	?	0%	14%	5%
CSc1nc(O)c(C(c2ccc(F)cc2)c2c(O)nc(SC)[nH]c2=O)c(=O)[nH]1	-5%	.	.	10%	.
O=C(OCc1cnc(Cl)s1)c1ccccc1Cl	1%	1%	-2%	-18%	-10%
O=C(N/N=C/C=C/c1ccco1)c1cccnc1	-3%	22µM*	3%	-17%	?
Cc1ccc2nc(NC(=O)c3cccs3)sc2c1	3%	0%	?	-17%	-2%
O=C1NC(=S)NC(=O)C1=Cc1ccc(Br)s1	?	20µM*	11%	2%	-7%
CC(C)Oc1ccc(C(=O)NC(=S)Nc2ccc(Cl)c(C(=O)O)c2)cc1	-5%	40µM*	7%	-9%	1%
CC(C)=CCC1=C(OCC(=O)O)C(=O)c2ccccc2C1=O	-9%	10µM*	9%	?	1.3µM*
COCCCNC(=O)C(Cc1ccccc1)NS(=O)(=O)c1ccc2c(c1)c(=O)n(C)c(=O)n2C (stereo unspecified)	3%	0%	0%	?	9%
COc1ccccc1OCC(=O)Nc1nnc(-c2ccco2)s1	-5%	32µM*	3%	?	0%
CCOc1cc(C2C(C#N)=C(N)SC(N)=C2C#N)ccc1OCCN1CCOCC1	-9%	22µM*	-9%	-5%	?
COCCNC(=S)Nc1ccc2nc(N3CCOCC3)cc(C)c2c1	-7%	45µM*	5%	-8%	-5%
COc1ccc(C2=CC(c3c(C)nn(-c4ccccc4)c3Cl)n3nnnc3N2)cc1OC (stereo unspecified)	-7%	18µM*	1%	18%	-21%
CC(=O)N1c2ccccc2C2(O)N=C(C)SC12 (stereo unspecified)	13µM*	-8%	17%	-6%	?
COc1ccc(/C=N/N2CCN(c3ccccc3OC)CC2)cc1Br	5%	8%	-1%	-14%	3%
CCc1nc(N2CCOCC2)c(C#N)c2c1CCCC2	-4%	-5%	1%	-27%	10%
COc1ccc(NC(=O)c2cccc([N+](=O)[O-])c2)cc1	-1%	6%	-4%	-11%	-18%
COc1cccc(-c2cn3nc4c(nc3n2)CCCC4)c1	?	?	11µM*	?	?
SMILES	TbPYK inhibitor	Sm TGR block	LmPK inh	RE007 growth inh	Giardia FBPA inh
CCOC(=O)c1ccc(N2C(=O)CC(Sc3nnc(C)s3)C2=O)cc1 (stereo unspecified)	?	4.5µM*	4%	20µM*	-21%
O=C(OCn1ncc(Br)c(Br)c1=O)c1ccccc1Cl	-25%	1.3µM*	-3%	6.3µM*	0%
CC(=O)N/C(=C/c1ccccc1)C(=O)NC(Cc1ccccc1)C(=O)O (stereo unspecified)	-5%	4%	-2%	-6%	5%
CCCSc1nnc(NC(=O)Cc2ccc(OC)c(OC)c2)s1	2%	1%	0%	-9%	12%
O=C(Nc1nccs1)c1ccc(-c2ccc(Cl)cc2)o1	-9%	.	-4%	-24%	3%
Cc1cc(NCCN)nc2ccccc12	-9%	10%	-3%	-12%	8%
COc1cccc(NC(=S)NC(=O)/C=C/c2ccco2)c1	-13%	10µM*	12%	-16%	?
